According to ChEMBL document CHEMBL3988442, “University of Dundee, Small-Polar-MMV Screening Library” (2021):
For some of these results: Entries with a potency or affinity are not part of this list.

Experiments:
Design in all cases: scale not given: direction of the effect not stated beside the values
[1] = biological target: Protein translocase subunit SecA (Escherichia coli (strain K12)) (UniProt P10408); experiment: Assay to Identify E. coli SecA ATPase Inhibitors; type: functional; conditions: 30 µM
[2] = biological target: T1, Ubiquitin-activating enzyme e1, putative (Leishmania donovani (strain BPK282A1)) (UniProt E9BSI1); experiment: Leishmania donovani Ubiquitin Activating Enzyme (LdE1); type: functional; conditions: 30 µM
T1 sequence (whole entry): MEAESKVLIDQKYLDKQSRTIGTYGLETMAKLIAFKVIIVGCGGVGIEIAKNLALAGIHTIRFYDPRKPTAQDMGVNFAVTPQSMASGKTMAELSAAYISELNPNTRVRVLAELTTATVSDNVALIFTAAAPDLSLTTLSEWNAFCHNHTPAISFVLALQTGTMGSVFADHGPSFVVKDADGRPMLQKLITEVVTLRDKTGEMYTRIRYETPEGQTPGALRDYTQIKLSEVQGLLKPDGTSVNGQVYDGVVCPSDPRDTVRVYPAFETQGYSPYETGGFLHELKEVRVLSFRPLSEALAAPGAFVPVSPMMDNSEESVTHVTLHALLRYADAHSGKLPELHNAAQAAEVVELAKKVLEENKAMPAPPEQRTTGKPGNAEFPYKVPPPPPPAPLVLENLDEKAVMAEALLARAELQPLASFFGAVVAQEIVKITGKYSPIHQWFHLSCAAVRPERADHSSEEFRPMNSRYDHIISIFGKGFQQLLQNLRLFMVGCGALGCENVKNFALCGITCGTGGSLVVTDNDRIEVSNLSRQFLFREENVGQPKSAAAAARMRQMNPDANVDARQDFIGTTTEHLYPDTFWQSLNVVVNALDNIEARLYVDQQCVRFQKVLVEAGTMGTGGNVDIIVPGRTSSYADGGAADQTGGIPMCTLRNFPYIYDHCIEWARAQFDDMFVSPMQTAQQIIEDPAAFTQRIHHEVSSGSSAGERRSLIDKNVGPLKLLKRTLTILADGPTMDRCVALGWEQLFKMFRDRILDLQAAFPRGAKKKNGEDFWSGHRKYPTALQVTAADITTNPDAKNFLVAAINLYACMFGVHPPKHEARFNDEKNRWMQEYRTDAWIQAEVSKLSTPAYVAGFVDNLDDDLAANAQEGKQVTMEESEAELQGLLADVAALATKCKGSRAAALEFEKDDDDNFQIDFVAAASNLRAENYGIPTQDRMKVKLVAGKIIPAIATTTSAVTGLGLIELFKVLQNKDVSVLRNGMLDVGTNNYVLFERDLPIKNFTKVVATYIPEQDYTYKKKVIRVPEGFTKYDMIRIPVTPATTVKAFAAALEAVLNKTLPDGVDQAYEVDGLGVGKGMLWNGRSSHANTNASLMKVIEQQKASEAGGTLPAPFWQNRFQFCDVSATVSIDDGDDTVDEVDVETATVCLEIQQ

[3] = biological target: AMP-activated protein kinase, AMPK (Homo sapiens) (UniProt P54646+O43741+P54619+Q9UGJ0+Q9Y478+Q13131+Q9UGI9); experiment: AMP-dependent Kinase enzyme assay. An in vitro enzyme assay that detects ADP turnover that is directly proportional to AMPK activity. This uses naive AMPK that is activated during the assay with MK-8722; type: functional; conditions: 30 µM
[4] = biological target: Sialic acid-binding Ig-like lectin 9 (Homo sapiens) (UniProt Q9Y336); experiment: Hs-Siglec9 ALPHAscreen SOP 20170721; conditions: 10 µM
[5] = system: Trypanosoma cruzi; experiment: Trypanosoma cruzi phosphomannomutase and mannose-1-phosphate guanylyltransferase assay; type: functional; conditions: 10 µM
[6] = biological target: T2, Arginase-2, mitochondrial (Homo sapiens) (UniProt P78540); experiment: in vitro enzyme assay to detect the production of urea directly proportional to the activity of Arginase II; type: functional; conditions: 33.3 µM; also: in the data most compounds retested in dose-response had high values
T2 sequence (whole entry): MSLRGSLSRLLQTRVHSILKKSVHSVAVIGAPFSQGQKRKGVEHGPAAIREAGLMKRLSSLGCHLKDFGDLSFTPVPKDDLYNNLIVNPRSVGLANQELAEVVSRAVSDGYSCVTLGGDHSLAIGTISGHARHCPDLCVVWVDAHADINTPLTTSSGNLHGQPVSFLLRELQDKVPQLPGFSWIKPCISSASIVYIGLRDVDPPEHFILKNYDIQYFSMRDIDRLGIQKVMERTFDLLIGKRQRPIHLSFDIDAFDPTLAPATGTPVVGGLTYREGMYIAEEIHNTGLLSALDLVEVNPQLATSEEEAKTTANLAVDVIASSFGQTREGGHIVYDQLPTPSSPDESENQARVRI

[7] = biological target: T3, Proteasome subunit beta (Trypanosoma cruzi) (UniProt O96673); experiment: Trypanosoma cruzi proteasome chymotrypsin-like activity (TcProtChymo) assay.; also: in the data most compounds retested in dose-response had high values; type: functional; conditions: 9.37 µM
T3 sequence (whole entry): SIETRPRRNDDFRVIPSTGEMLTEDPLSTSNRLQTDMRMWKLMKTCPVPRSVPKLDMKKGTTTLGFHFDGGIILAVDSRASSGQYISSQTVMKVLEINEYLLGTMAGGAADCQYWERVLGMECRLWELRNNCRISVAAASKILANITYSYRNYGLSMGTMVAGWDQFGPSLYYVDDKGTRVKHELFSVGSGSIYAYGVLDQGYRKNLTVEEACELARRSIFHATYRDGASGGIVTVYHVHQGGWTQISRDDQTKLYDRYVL

[8] = species on record: Homo sapiens; experiment: To identify inhibition of the IFN signalling (Jak-Stat) pathway via expression of an eGFP reporter gene under the control of an IFN-stimulated response element (ISRE) containing MxA promoter.; type: functional; conditions: 30 µM
[9] = biological target: T4, Tyrosyl-tRNA synthetase, putative (Trypanosoma cruzi (strain CL Brener)) (UniProt Q4DSP6); experiment: Trypanosoma cruzi tyrosyl tRNA synthetase (TcYRS) _High Tyrosine SOP; type: functional; conditions: 30 µM; also: in the data most compounds retested in dose-response had high values
T4 sequence (whole entry): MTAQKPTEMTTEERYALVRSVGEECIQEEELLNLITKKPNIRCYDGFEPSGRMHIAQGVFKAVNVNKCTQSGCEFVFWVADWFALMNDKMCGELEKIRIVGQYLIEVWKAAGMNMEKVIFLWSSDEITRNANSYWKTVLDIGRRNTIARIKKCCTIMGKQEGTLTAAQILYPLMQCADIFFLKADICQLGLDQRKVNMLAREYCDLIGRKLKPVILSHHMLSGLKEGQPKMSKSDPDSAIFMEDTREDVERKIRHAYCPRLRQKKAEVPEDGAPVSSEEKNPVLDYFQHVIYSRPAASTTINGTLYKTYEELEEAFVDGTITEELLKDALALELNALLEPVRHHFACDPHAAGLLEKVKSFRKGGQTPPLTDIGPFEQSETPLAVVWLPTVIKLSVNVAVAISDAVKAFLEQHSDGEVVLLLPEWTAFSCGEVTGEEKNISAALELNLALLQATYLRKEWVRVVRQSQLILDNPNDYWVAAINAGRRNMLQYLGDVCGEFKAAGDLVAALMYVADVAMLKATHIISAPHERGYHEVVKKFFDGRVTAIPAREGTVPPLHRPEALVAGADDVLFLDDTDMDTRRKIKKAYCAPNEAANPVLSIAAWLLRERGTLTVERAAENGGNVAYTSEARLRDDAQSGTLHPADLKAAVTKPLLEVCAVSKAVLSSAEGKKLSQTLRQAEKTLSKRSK

[10] = biological target: T4, Tyrosyl-tRNA synthetase, putative (Trypanosoma cruzi (strain CL Brener)); experiment: Trypanosoma cruzi tyrosyl tRNA synthetase (TcYRS) SOP; type: functional; conditions: 30 µM
[11] = biological target: Chromo domain-containing protein 1 (Saccharomyces cerevisiae (strain ATCC 204508 / S288c) (Baker's yeast)) (UniProt P32657); experiment: ScCHD-1 Enzyme Inhibition Assay; type: functional; conditions: 30 µM; also: in the data most compounds retested in dose-response had high values
Chain of Chromo domain-containing protein 1 (Saccharomyces cerevisiae (strain ATCC 204508 / S288c) (Baker's yeast)) (P32657 whole entry, the tested form may be a part): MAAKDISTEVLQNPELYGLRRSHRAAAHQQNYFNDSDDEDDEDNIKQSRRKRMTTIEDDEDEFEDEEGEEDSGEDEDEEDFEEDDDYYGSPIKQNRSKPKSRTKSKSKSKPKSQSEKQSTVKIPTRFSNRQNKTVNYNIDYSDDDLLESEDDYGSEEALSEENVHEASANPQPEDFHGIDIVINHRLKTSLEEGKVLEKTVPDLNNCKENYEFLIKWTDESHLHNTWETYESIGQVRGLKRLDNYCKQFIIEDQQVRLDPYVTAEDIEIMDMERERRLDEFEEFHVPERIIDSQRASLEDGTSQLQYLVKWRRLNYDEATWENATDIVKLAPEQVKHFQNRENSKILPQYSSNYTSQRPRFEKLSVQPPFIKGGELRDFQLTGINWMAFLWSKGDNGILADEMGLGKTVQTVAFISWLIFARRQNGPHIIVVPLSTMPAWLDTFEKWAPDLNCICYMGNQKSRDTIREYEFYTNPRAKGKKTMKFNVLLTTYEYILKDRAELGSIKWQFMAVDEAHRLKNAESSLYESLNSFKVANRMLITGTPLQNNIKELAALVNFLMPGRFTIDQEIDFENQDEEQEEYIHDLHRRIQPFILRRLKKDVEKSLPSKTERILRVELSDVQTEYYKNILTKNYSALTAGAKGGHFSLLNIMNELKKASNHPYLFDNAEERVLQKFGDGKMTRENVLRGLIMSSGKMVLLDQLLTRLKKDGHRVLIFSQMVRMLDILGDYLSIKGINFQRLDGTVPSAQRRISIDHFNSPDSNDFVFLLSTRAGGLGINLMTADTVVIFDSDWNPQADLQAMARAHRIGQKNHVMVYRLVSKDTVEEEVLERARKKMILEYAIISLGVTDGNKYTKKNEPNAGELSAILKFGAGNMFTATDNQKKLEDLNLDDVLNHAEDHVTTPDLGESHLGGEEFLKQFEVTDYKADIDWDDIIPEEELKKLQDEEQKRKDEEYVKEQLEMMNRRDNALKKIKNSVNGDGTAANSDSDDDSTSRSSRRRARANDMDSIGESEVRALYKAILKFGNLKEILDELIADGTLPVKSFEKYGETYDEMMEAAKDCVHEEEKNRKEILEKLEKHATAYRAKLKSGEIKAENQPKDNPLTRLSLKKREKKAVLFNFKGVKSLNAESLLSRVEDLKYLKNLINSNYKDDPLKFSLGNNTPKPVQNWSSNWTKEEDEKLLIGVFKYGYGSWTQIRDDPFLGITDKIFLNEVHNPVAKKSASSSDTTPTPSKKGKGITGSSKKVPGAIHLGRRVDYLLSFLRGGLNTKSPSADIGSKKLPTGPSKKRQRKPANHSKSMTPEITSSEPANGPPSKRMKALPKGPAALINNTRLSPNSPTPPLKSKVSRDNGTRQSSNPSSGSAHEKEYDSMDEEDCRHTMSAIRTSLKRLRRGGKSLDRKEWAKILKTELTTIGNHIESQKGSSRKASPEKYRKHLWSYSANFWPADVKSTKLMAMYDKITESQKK

Chain of Sialic acid-binding Ig-like lectin 9 (Homo sapiens) (Q9Y336 whole entry): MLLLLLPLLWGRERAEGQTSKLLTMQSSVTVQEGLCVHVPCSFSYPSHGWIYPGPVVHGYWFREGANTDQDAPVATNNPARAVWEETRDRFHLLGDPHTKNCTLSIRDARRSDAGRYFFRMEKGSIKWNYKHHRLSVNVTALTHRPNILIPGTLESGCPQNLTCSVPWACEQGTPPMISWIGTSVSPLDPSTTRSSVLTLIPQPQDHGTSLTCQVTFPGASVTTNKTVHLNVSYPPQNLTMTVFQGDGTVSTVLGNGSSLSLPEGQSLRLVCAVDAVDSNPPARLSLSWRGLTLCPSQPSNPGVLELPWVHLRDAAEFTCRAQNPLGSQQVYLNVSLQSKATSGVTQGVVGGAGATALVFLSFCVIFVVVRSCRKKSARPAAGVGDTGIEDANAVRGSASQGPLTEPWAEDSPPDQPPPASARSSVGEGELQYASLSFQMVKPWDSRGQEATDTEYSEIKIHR
Chain of Protein translocase subunit SecA (Escherichia coli (strain K12)) (P10408 whole entry): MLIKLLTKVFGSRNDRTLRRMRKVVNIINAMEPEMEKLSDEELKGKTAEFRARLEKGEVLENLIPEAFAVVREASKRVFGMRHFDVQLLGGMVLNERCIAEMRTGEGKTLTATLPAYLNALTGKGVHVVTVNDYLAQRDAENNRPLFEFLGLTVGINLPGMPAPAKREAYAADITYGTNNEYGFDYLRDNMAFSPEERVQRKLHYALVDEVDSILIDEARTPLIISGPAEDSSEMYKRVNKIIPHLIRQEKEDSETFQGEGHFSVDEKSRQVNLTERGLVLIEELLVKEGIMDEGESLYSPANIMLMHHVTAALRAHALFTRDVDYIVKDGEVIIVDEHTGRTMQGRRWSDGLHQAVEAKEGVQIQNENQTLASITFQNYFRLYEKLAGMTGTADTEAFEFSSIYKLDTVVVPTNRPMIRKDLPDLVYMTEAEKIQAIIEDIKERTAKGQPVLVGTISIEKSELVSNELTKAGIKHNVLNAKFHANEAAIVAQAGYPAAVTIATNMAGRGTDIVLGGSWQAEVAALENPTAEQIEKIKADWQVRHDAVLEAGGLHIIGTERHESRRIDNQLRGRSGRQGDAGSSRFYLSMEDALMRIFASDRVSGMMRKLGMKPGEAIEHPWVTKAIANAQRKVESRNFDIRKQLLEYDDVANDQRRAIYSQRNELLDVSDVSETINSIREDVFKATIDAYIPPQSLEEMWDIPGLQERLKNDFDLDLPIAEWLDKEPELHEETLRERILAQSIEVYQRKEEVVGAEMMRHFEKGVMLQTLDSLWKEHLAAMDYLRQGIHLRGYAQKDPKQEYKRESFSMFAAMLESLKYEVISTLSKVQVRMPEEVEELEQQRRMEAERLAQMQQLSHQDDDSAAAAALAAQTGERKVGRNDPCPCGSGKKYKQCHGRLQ

Compound	Percent Effect [1] [%]	Percent Effect [2] [%]	Percent Effect [3] [%]	Percent Effect [4] [%]	Percent Effect [5] [%]	Percent Effect [6] [%]	Percent Effect [7] [%]	Percent Effect [8] [%]	Percent Effect [9] [%]	Percent Effect [10] [%]	Percent Effect [11] [%]
CCn1c(C)nnc1CN(C)C1CCN(CCn2cccn2)C1 (configuration not stated)	-1.14	15.6	0.0585	-11.5	-0.686	-1.05	17.9	20.6	14.3	23.5	-17.4
c1cnc(-c2nc(CN3CCCC(Cn4cncn4)C3)cs2)nc1 (configuration not stated)	-3.67	8.11	-6.35	6.78	-4.81	-0.802	11	10.9	6.4	6.17	-4.11
Cc1cnc(CNC(=O)NCc2cccnc2N(C)C)s1	-3.06	-2.6	1.02	13.8	-2.43	2.85	-5.07	5.66	0	7.32	2.89
Cc1nc(C)n(CC2CN(c3nnc(C)c(C)c3C#N)CCO2)n1 (configuration not stated)	-5.18	7.89	1.44	6.73	1.13	2.68	8.52	1.18	7.35	12.2	0.234
Fc1cccc(N2CCCC3(C2)CN(c2ncccn2)CCO3)c1 (configuration not stated)	-0.397	13	2.68	-5.04	-2.66	3.23	9.4	23.1	7.41	14.1	-4.87
Cc1cc(CN(C)C(=O)c2cc3c([nH]c2=O)CCCC3=O)no1	-5.46	5.41	-1.63	-1.13	-7.52	5.73	-5.57	18	0.99	6.1	-0.0983
CC(N(C)Cc1nc2c(cnn2C)c(=O)[nH]1)C(C)(C)C (configuration not stated)	-4.87	13.5	-4.12	2.57	-10.1	2.03	7.72	24.6	-1.98	3.66	-4.7
CC(=O)Nc1ccc(CNC2CC(=O)N(Cc3cccc(F)c3)C2)cc1 (configuration not stated)	-2.91	0	-1.25	1.06	-2.7	-3.33	1.55	-18.6	2.65	7.32	-0.408
CN1CCN(C(=O)[C@H]2C[C@@H]3CCN(c4ncc(F)cn4)C[C@@H]3O2)CC1	1.76	8	10	14.4	-2.51	-53.2	10.3	7.21	0	17.5	-8.06
Cc1nc(C2CCCN(C(=O)c3cccc4c3OCO4)C2)no1 (configuration not stated)	-0.923	11.4	6.75	0.303	-5.03	-3.23	19.9	3.42	4.17	10.1	-23.7
c1cnc(N2C[C@H]3CCN(c4cccnc4)C[C@H]3C2)nc1	-6.23	-5.41	-3.42	-2.92	-2.15	-0.417	26.1	6.67	5.94	13.4	7.23
COc1ccc2c(c1)CC(NC(=O)NCc1cccs1)CO2 (configuration not stated)	2.24	7.79	5.45	-2.89	-5.62	-112	5.4	5.91	2.12	8.97	-2.81
O=C(CN1CCCC(Cn2cncn2)C1)NCc1ccco1 (configuration not stated)	-2.6	0	-4.08	-5	-8.12	8.27	7.87	6.12	1.48	-1.24	4.31
Cc1cc(-c2nnc(SCC(=O)O)n2C(C)c2ccccc2)nn1C (configuration not stated)	-4.08	12.5	-0.551	18.6	6.32	1.77	14.9	7.01	9.47	12.8	-1.69
N#CC1(C(=O)N2CCN(Cc3ccon3)CC2)CCC1	-1.32	5.06	1.56	6.56	-7.84	9.89	1.56	23.8	0.493	1.27	-3.39
Cc1cn(CC(=O)NC2CCN(C(=O)C3CC3)CC2)c2ccccc12	-5.47	2.7	-7.57	10.7	7.72	0.744	4.55	9.22	3.23	11.1	-3.71
NC(=O)COc1cccc(C(=O)N2CCCC(n3cccn3)C2)c1 (configuration not stated)	-3.05	13.5	-1.18	4.63	8.45	1.29	16	4.13	4.95	28.1	-6.2
